These results are taken from PubChem BioAssay (NCI).

What all share (test): NCI-60 one-dose screen, 48 h (100 = growth as untreated, 0 = no growth, -100 = all killed)
What all share (conditions): 10 µM unless noted

In experiment [1] the test system is HCT-15 colon.
In experiment [2] the test system is HT29 colon.
The subject of experiment [3] is SNB-75 CNS.
Experiment [4] has as its system SNB-19 CNS.
The subject of experiment [5] is U251 CNS.
Experiment [6] has as its system PC-3 prostate.
Experiment [7] has as its system SK-MEL-5 melanoma.
For experiment [8], the system named is UACC-62 melanoma.
The subject of experiment [9] is LOX IMVI melanoma.
Experiment [10] has as its system SK-MEL-28 melanoma.
The test system of experiment [11] is SK-MEL-2 melanoma.
For experiment [12], the system named is EKVX NSCLC.
Experiment [13] has as its system SN12C renal.
Experiment [14] has as its system UO-31 renal.
The test system of experiment [15] is TK-10 renal.
Experiment [16] concerns ACHN renal.
Experiment [17] concerns CAKI-1 renal.
Experiment [18] relates to CCRF-CEM leukemia.
Experiment [19] has as its system MOLT-4 leukemia.

SMILES strings stand for the structures. The panel holds about 83,000 compounds, 20% with a hit somewhere; the sample as a whole holds those more often.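 Compound tested at a single concentration for 48 hours in 96-well plates; a percent growth value below 10 was scored as active.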 Values without a mark were called inactive. Activity calls are given as the source filed them.

On to `O=C(c1nnc(Nc2ccccc2Br)o1)c1c[nH]c2ccccc12`, for which the growth in experiment [1] is 80.1%; in [2], 100%; in experiment [3], 89.2%; in experiment [4], 96.8%; in experiment [5], 96.9%; in experiment [6] it was 87.6%. For the same compound, the growth in experiment [7] is 89.5%; in [8], 83%; in [9], 96%; in experiment [10], 104%; in experiment [11], 110%; in experiment [12], 104%. For the same compound, the growth in experiment [13] is 93.4%; in experiment [14], 87%; in experiment [15], 112%; in [16], 90.8%; in [17], 87.4%; in experiment [18], 97.5%. Also, the growth in [19] is 106%.

Take `Cc1nn(-c2ccccc2)c(Cl)c1/C=C/C(=O)c1ccc(F)cc1`: the growth in experiment [1] was 73.9%; in experiment [2], 91.1%; in [3], 97.9%; in experiment [4] it was 87%; in [5], 75.9%; in [6] it was 78.7%. For the same compound, the growth in experiment [7] was 91.7%; in experiment [8] it was 65.2%; in experiment [9], 76.5%; in [10], 105%; in experiment [11], 92.8%; in [12] it was 93.1%. For the same compound, the growth in experiment [13] was 88.9%; in experiment [14] it was 79.1%; in [15] it was 101%; in experiment [16] it was 97.5%; in [17] it was 95.9%; in experiment [18], 4.52% (active). The growth in experiment [19] is 20.7%.

Take `COc1ccc(/C=C2\Oc3cc(OCCCCCN4CCCCC4)ccc3C2=O)cc1OC`: the growth was 49.3% in [1]; -59.2% (active) in [2]; 81% in experiment [3]; 91% in experiment [4]; 87% in [5]; 79.2% in [6]. Further, the growth is 66.7% in experiment [7]; 96.2% in [8]; 63.2% in [9]; 99.4% in [10]; 92.4% in [11]; 78.7% in experiment [12]. Besides, the growth in [13] is 86%; in experiment [14] it was 73.8%; in experiment [15], 82%; in experiment [16], 100%; in experiment [17] it was 94.3%; in [18] it was 15.2%. Besides, the growth in experiment [19] was 70.2%.

Turning to `COc1ccc(C/C(C)=C(/c2ccc(OCCCN(C)C)cc2)c2ccc(OC(C)=O)cc2)cc1`, the growth in [1] was 19.3%; in experiment [2] it was 4.9% (active); in experiment [3], 74.1%; in experiment [4], 82.3%; in experiment [5] it was 61.7%; in experiment [6], 79.3%. For the same compound, the growth is 69.6% in experiment [7]; 51.3% in experiment [8]; 47.8% in [9]; 2.23% (active) in [10]; 101% in experiment [11]; 80.9% in experiment [12]. Moreover, the growth in [13] is 80.8%; in experiment [14], 62.2%; in experiment [15], 98.9%; in experiment [16], 85%; in experiment [17], 81.6%; in [18], 63.1%. Besides, the growth in experiment [19] was 55.9%.

In the case of `Cc1cccc(NC(=O)Nc2ccc(-c3ccc4c(c3)NC(=O)/C4=C\c3ccc[nH]3)cc2)c1`, the growth in experiment [1] was 66.9%; in [2] it was 99.4%; in experiment [3], 81.7%; in [4], 90.2%; in [5], 74.7%; in experiment [6] it was 94%. The growth in [7] was 100%; in experiment [8], 98.1%; in experiment [9], 78.7%; in experiment [10], 95.9%; in experiment [11] it was 111%; in experiment [12], 46.5%. Moreover, the growth in experiment [13] was 100%; in experiment [14], 70.3%; in [15] it was 93.3%; in experiment [16], 91.1%; in experiment [17], 82.6%; in [18] it was 30.1%. Besides, in experiment [19], the growth was 53.8%.

For the compound `O=S(=O)(Nc1ccc(-n2cnc3cc(-c4ccc(O)cc4)ccc32)cc1)c1ccccc1`, the growth in experiment [1] is 87.2%; in experiment [2] it was 95.3%; in [3], 88.1%; in experiment [4] it was 90.1%; in experiment [5], 65.2%; in experiment [6], 90.7%. In addition, the growth in experiment [7] was 66.8%; in experiment [8], 82.3%; in [9] it was 81%; in experiment [10], 104%; in experiment [11], 83.2%; in experiment [12] it was 98.4%. Moreover, the growth was 73.4% in experiment [13]; 51.3% in experiment [14]; 113% in [15]; 80.6% in [16]; 68.7% in experiment [17]; 69.9% in [18]. The growth in experiment [19] was 71.7%.

For `COc1cc(C2=C(c3cn(C)c4ccccc34)COC2=O)cc(OC)c1OC`, the growth in experiment [1] is 5.39% (active); in experiment [2], 7.04% (active); in [3] it was -31.3% (active); in [4], 15.5%; in experiment [5] it was 13.8%; in [6], 13.3%. Also, the growth in [7] was 0.365% (active); in [8], 12.6%; in experiment [9], 2.86% (active); in experiment [10], 21.3%; in experiment [11], 27.7%; in [12], 28.2%. The growth in experiment [13] is 25%; in experiment [14], 10.4%; in experiment [15], 44.2%; in experiment [16], 28%; in experiment [17], 7.16% (active); in experiment [18] it was 8.87% (active). The growth in experiment [19] was 12.2%.

With `CC1(C)CC[C@]2(C(=O)O)CC[C@]3(C)C(=CC[C@@H]4[C@@]5(C)Cc6c([nH]c7ccccc67)C(C)(C)[C@@H]5CC[C@]43C)[C@@H]2C1`, the growth in experiment [1] was 21.3%; in experiment [2], 27.2%; in experiment [3] it was 49.4%; in experiment [4], 60%; in experiment [5] it was 25.7%; in experiment [6], 42.7%. Further, the growth was 73.7% in experiment [7]; 63.7% in [8]; 40.3% in experiment [9]; 83.2% in experiment [10]; 72.6% in [11]; 34.3% in experiment [12]. Also, the growth in experiment [13] was 42.8%; in experiment [14], 32.7%; in experiment [15], 31.3%; in experiment [16], 18.2%; in experiment [17], 17.5%; in experiment [18] it was 30.6%. Moreover, the growth in [19] was 32.3%.
